# An excerpt weighted towards active compounds, which were near 3.2% of everything screened.
# PG9 binder: small molecules binding HIV-1 gp120 antibody PG9; inhibition, % at 6.7 µM; hit rate 0.43% among 360,000; AID 624416; TR-FRET gp120-PG9 antibody binding; in the data active means inhibition above about 8.5%
# MsrA inh: inhibitors of bovine MsrA. purified bovine MsrA, absorbance read-out. inhibition, % at 15.5 µM. hit rate 0.75% among 360,000
# rCAG binder: molecules binding r(CAG) RNA repeats; r(CAG) RNA repeat, TO-PRO-1 dye displacement fluorescence; AID 651821; inhibition, % at 3 µM; hit rate 1.3% among 370,000;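 active means inhibition above the plate cutoff, the mean of all test compounds on that plate plus 3 SD, cut at about 35% in these data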;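 further: higher means more dye released from RNA so lower well fluorescence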
# MsrA act: activators of bovine methionine sulfoxide reductase A | purified bovine MsrA, absorbance read-out | AID 602163 | activation, % at 10.6 µM | hit rate 0.3% among 360,000; in the data active means activation above about 7.5%
# sPLA2-III inh: Blocks human group III sPLA2 activity; inhibition, % at 12.2 µM; AID 743126; QFRET BODIPY PC-A2 liposome hydrolysis, fluorescence; Q9NZ20; hit rate 0.56% among 370,000;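 active means inhibition above mean plus 3 SD of compounds lying within the high and low control bounds, cut at about 19% in these data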
# Target sequence (Q9NZ20 whole entry, looked up): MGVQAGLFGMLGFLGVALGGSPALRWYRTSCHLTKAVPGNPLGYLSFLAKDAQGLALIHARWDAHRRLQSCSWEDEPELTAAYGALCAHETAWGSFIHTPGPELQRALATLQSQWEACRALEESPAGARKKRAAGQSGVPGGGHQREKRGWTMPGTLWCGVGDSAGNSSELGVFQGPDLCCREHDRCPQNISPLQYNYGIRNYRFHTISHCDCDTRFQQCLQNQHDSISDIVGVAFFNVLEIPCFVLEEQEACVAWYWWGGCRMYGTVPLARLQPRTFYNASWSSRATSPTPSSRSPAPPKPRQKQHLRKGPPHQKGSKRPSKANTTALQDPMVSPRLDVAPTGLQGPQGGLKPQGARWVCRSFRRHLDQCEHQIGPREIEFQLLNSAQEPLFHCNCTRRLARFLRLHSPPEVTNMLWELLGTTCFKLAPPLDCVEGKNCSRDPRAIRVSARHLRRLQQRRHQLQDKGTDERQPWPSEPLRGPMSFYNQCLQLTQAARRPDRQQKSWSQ
# MsrA conf: bovine MsrA inhibition, confirmed; shares compounds with MsrA inh; purified bovine MsrA, absorbance read-out; inhibition, % at 15.5 µM; hit rate 41% among 2,300; AID 651822;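 further: coupled to thioredoxin reductase with NADPH and selenocystamine and DMSO as substrate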
# Hits are given with their value; - = inactive; . = no result shown. Unless noted, no stated cut-off is given here; in the data, active means inhibition above about 4.5%; inactive means the rest.
SMILES,PG9 binder,MsrA inh,rCAG binder,MsrA act,sPLA2-III inh,MsrA conf
Cc1cccc(NC(=O)CSc2nc(-c3ccccc3)c(C#N)c(=O)[nH]2)c1C,-,-,-,-,-,.
Cn1cnc([N+](=O)[O-])c1S(=O)(=O)Oc1ccccc1,-,17,-,-,-,12
Cc1nc2scc(-c3cccs3)c2c(=O)n1-n1cccc1,-,15,-,-,-,10
COc1cccc(C(c2sc3ncnn3c2O)N2CCc3ccccc3C2)c1 (centres undefined),-,-,-,-,-,.
Cc1nnc(SCC(=O)N/N=C/c2cc(Cl)c(O)c(Cl)c2)s1,-,5.1,-,-,-,4.7
O=C(N/N=C/c1ccc2c(c1)OCO2)c1ccc(NS(=O)(=O)c2cccs2)cc1,-,5.7,-,-,-,7.5
Cc1ccc(N=c2c([N+](=O)[O-])nn(-c3ccccc3)n2O)c(C)c1,-,12,-,-,-,15
O=C(O)c1cccc(Nc2nc(C(F)(F)F)nc3ccccc23)c1,-,4.7,-,-,-,-
Cc1ccc(-n2c(SCc3cccc4ccccc34)nnc2-c2ccccn2)cc1,.,.,-,.,-,.
CCN1CCN(c2nc(Nc3ccccc3)nc(N)c2[N+](=O)[O-])CC1,-,4.8,-,-,-,-
O=C(N/N=C/c1ccc(N2CCOCC2)cc1)c1ccc(NS(=O)(=O)c2cccs2)cc1,-,6.8,-,-,-,6.4
Cn1c(=O)n(C)c2cc(/C=N/N=C3/NC(=O)C(CC(=O)O)S3)ccc21 (centres undefined),-,6.2,-,-,-,6.7
Cc1ccccc1/C=N/n1c(C2CCCCC2)n[nH]c1=S,-,14,-,-,-,12
COC(=O)[C@]12C[C@H](CC(=O)NCC34CC5CC(CC(C5)C3)C4)C(=O)N(CCC3=CCCCC3)C1=C[C@H](C1CCCC1)O[C@@H]2C,.,.,-,.,-,.
CC1(C(=O)NS(=O)(=O)c2cccs2)CCN1C(=O)Cc1ccccc1 (centres undefined),-,-,-,-,-,.
CCOC(=O)N/N=C/c1ccc(N2CCOCC2)s1,-,5.3,-,-,-,5.7
C/C(=N\N=C1\NC(=O)CC(C(=O)O)S1)c1cccs1 (centres undefined),-,5.0,-,-,-,-
COc1ccc(C=NNc2nc3c([nH]2)c(=O)n(C)c(=O)n3C)cc1,-,5.5,-,-,-,-
CN(C)c1oc(-c2cccs2)nc1C#N,-,4.9,-,-,-,-
COC(=O)[C@]12C[C@H](CC(=O)NCc3cccc4ccccc34)C(=O)N(Cc3ccco3)C1=C[C@H](C(C)(C)C)O[C@@H]2C,.,.,-,.,-,.
O=C(N/N=C/c1ccc(N2CCOCC2)cc1)c1ccncc1,-,5.0,-,-,-,5.0
COCC(C)NC(=O)CCSc1nc(-c2ccc(OC)cc2)cc(C(F)(F)F)n1 (centres undefined),-,5.0,-,-,-,-
O=C(NCC1CCCO1)C1C2C=CC3(CN(Cc4cccs4)C(=O)C13)O2 (centres undefined),-,-,-,-,-,.
CC[C@@H](C)[C@H](NC(=O)Cc1c(C)c2cc3c(C)coc3c(C)c2oc1=O)C(=O)O,-,-,-,-,-,.
Cc1ccc(/C=C/C(=O)Nc2cccc(S(=O)(=O)N3CCOCC3)c2)o1,-,5.0,-,-,-,4.9
SMILES,PG9 binder,MsrA inh,rCAG binder,MsrA act,sPLA2-III inh,MsrA conf
C[C@H]1COc2cc(Br)ccc2S(=O)(=O)N1Cc1cn(Cc2ccccc2)nn1,.,.,-,.,-,.
O=C(N/N=C/c1ccc(N2CCOCC2)s1)c1ccc(NS(=O)(=O)c2cccs2)cc1,-,4.7,-,-,-,-
COC(=O)c1ccc(S(=O)(=O)N2CCC(NC(=O)Cc3ccccc3)CC2)cc1,.,.,-,.,-,.
Cc1ccc(/C=N/n2c(C3CCCCC3)n[nH]c2=S)cc1,-,7.8,-,-,-,-
c1nc(NCC2CCCCO2)c2cc(-c3ccc4c(c3)OCO4)ccc2n1 (centres undefined),.,.,.,.,-,.
O=C(CNC(=S)N(CCCN1CCOCC1)Cc1cccs1)N1CCCC1,-,-,-,-,-,.
Cc1c(N=C/C=C2\N(C)c3ccccc3C2(C)C)c(=O)n(-c2ccccc2)n1C,-,6.1,-,-,-,4.9
N/C(=N\N=C\c1ccc(O)c(O)c1)c1nonc1N,-,-,-,-,-,.
Cc1ccc(C)c(C(=O)CN2C(=O)c3ccccc3C2=O)c1,-,-,-,-,-,.
CC(CCN1CCC(C(O)(c2ccccc2)c2ccccc2)CC1)Oc1cccc(Cl)c1 (centres undefined),.,.,-,.,-,.
S=C(CN1CCCC1=S)N1CCOCC1,-,-,-,-,-,.
Cc1ccsc1/C=N/NC(=O)c1ccc(Cn2cc(Br)cn2)o1,-,4.7,-,-,-,-
CC1=C(c2ccccc2)[N+](=O)C2(CCCC2)N1[O-],-,-,-,-,-,.
CCC1S/C(=N/N=C/c2cccs2)NC1=O (centres undefined),-,6.2,-,-,-,5.5
Cn1cnc([N+](=O)[O-])c1S(=O)(=O)Nc1ccccc1,-,16,-,-,-,8.1
CCC(C)NC(=O)CSc1nc(-c2cccs2)cc(C(F)(F)F)n1 (centres undefined),-,6.2,-,-,-,-
O=[N+]([O-])c1cccc(-c2ccc(C(=S)N3CCOCC3)o2)c1,-,5.1,-,-,-,5.6
Cc1nnc(N/N=C/c2ccc(-c3ccc(Br)cc3)o2)n1N,-,-,-,-,-,.
O=C(/C(=N\Nc1ccc(Br)cc1)Sc1nnnn1-c1ccccc1)c1ccccc1,-,-,-,-,-,.
Cc1ccc(C)n1-n1c(C)nc2scc(-c3cccs3)c2c1=O,-,29,-,-,-,25
CCC(NC(=O)C1CCCN(c2ncccn2)C1)c1ccccc1 (centres undefined),.,.,-,.,-,.
O=C(N=C1N(CC2CC2)CC2(C=C3CCCCC3n3c(=O)n(-c4ccccc4)c(=O)n32)N1C(=O)OCc1ccccc1)c1ccccc1 (centres undefined),.,.,-,.,-,.
COc1cc(C2CC=C(C(=O)O)C(c3ccccc3F)N2S(=O)(=O)c2ccc(C)cc2)cc(OC)c1OC (centres undefined),.,.,-,.,-,.
COc1ccc(C(=O)C[n+]2ccc3c(c2)nc(Cc2ccccc2)n3C)cc1,.,.,-,.,-,.
O=C(O)c1ccc(N=NN2CCCC2)cc1,-,5.1,-,-,-,-
SMILES,PG9 binder,MsrA inh,rCAG binder,MsrA act,sPLA2-III inh,MsrA conf
COc1ccc(C2C(C#N)=C(N)Oc3c2sc2nc(C)cc(C)c32)cc1 (centres undefined),-,9.2,-,-,-,-
C(=N\n1cnnc1)/c1cccs1,-,-,-,-,-,.
Cc1ccc(C(=O)C2=C(O)C(=O)N(CCCN(C)C)C23C(=O)N(C)c2ccccc23)o1 (centres undefined),-,5.6,-,-,-,6.4
CC1=CC(C)(C)N(C(=O)CSc2nncn2C)c2ccccc21,-,-,-,-,-,.
O=S(=O)(c1ccc(Br)cc1F)N1CCC(O)CC1,-,-,-,-,-,.
Fc1ccc(C2=Nn3c(nnc3C3CCCCC3)SC2)cc1,.,.,-,.,-,.
